# The whole screen tested about 52,000 sequences, of which about 210 (0.4%) were called active. This excerpt belongs to a sample that is enriched for actives. Unmarked numbers belong to inactive results.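 How the source made its calls: active means gene whose silencing raises cell survival under the drug, median off-target-corrected z-score across its silencing RNAs 2 or more; inactive means the rest.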
# Experiment: Resistance to Poly (ADP-Ribose) Polymerase inhibitor: Gene Identification via Genome-wide siRNA Screen
# Details: mouse BRCA2 R2336H ES cells, olaparib, CellTiter-Glo viability; stronger effect = higher value
# Method in brief: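 Mouse BRCA2 R2336H ES cells were reverse-transfected with siRNA (20 nM final), treated at 48 h with 500 nM olaparib, and read by CellTiter-Glo after 72 h. Scores: MAD-based z per siRNA, median per gene, seed off-target correction.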
row,Sequence,z-score
1,GGCCCAUUUUGGUGUGCAUTT against Hyal3,-0.6
2,GGCUCCACCAAAGCCUGUUTT against 2310066N05Rik,-2.31
3,GGGCCUAUAUAACAUCUUGTT against Usp11,0.581 (active)
4,CCUUCUGUAGUUGGAAUCATT against 1110038F21Rik,-0.558
5,GUUGAGGAUAACAUUGAACTT against MGC102419,-0.623
6,GCUAGUGGUAAGUCAACCATT against D6Ertd349e,-0.584
7,GGAAAUACCCUGAUAGCCATT against 9430077C05Rik,-1.23
8,GGAGGAGUUGCACCUCAUCTT against Pctk3,0.655
9,GGACAAGUUGUUGGACUACTT against Smarca3,1.04 (active)
10,GGUCUCCCUUCAGUAUGAGTT against Ela3b,2.47 (active)
11,CCCAAUAAAACUUCCGGGATT against BC021608,0.531
12,CCUUUCAGGCCAAUUGGCATT against Ube2l6,0.111
13,CUAGUAGGGUCAGAAUUUUTT against Olfr329,2.11
14,GGGAUACCAUGGGAAUAGUTT against Vps52,0.468
15,CCAUCUGAUUUCUUUCCAGTT against MGC78233,-0.642
16,GGACCACCUAAGUUUAAGCTT against Pde6g,2.55 (active)
17,CCCAGAACUAUUCAACACUTT against Sema4g,1.4
18,CGAGUUCGGUAUGAGUGGATT against Clptm1,-1.24
19,CGUAGCAAUCUUGGUUGCUTT against Hoxa3,0.734
20,GGUUGAAUAUUGAAUGGAATT against 9130422G05Rik,0.44
21,CCACCAUCAAAUAUAACUATT against 9930021J03Rik,0.126
22,CCAGCACUCAAUCCUGUAATT against Olfr305,-1.73

row,Sequence,z-score
1,CCACAGCCAAAUGCACAAGTT against Gm1631,-0.237
2,CGGACAGAUACAAUAGCUATT against BC057627,3.74 (active)
3,GCGGCAGAUCUUCGAUUUCTT against 2610200G18Rik,-0.616
4,GGGAUUUUCUGUGUAUCUUTT against D5Ertd33e,-0.0623
5,GGUGUGCAUCAAGCGACUGTT against Cacng6,1.29
6,GCAUCAAAAUCGGUUUCUGTT against 4930526D03Rik,-0.28
7,CACUCAGCUCAAUGACCUGTT against Ifna14,-0.514
8,CCAAGGGAAGAUUCAAAUUTT against D930031B21Rik,-1.19
9,GUUGAGGACUUCUUGCUGGTT against Cmar,-1.03
10,GGAGUACGUUGACAUCAUCTT against Timp4,-1.01
11,GGCCAAAUUCUUCAGCAGATT against Rpl27a,-2.82
12,GACAGGAAGUUGAUGAAUUTT against Raet1a,-0.444
13,GGGUUAUGUCUGUGGAGCUTT against Bcl2l2,1.54 (active)
14,GGCCAUUAACAGCAGUCUGTT against Kifc1,-2.66
15,GGCUUUGUGCUAAAAAAAATT against Pgm2l1,0.12
16,GGCCUAAGGACAAUUAUUUTT against 9130022A01Rik,0.222
17,GGCCAUCAGAUAGUUUAAUTT against AW551984,-0.3
18,CCGAAUGGAAUACCAAAUUTT against Cst8,-0.186
19,GCACGUGGGCUAUUCCUACTT against Gria1,2.78 (active)
20,CCAUUGCCAACAACUAGAUTT against Ela3b,2.87 (active)
21,GCAGAAUGGUAAAUCCGAUTT against Mc5r,1.96
22,UUCUGUGCAUCCUGUCCUATT against Kcnk15,-0.484 (active)

row,Sequence,z-score
1,GGCAUUUGAAGAUGUUUCUTT against Hmgb3,1.56 (active)
2,GGGAUACUGGUGCUUAACUTT against Abhd1,0.661
3,GCUGGUGUCAUUAGACAGUTT against Npc1l1,-0.302
4,GAUCACAGUCACGAUAUAATT against Prss19,-1.28
5,GCCUUACUCUCUCAGUCCUTT against D930018N13,-1.82
6,GGCAUCUGUUAUUGAAGUGTT against Vit,0.771
7,GGAGGAGGAGGACUUUGAUTT against 5830417I10Rik,-1.23
8,GGCUGUGAGAUAGAUCUAATT against E130112L23Rik,-0.595
9,GGACUUAGACAUCCACCUCTT against 1700034O15Rik,-0.799
10,GCCAUAUACAGGUUCAAAGTT against Msh6,0.613
11,GGAAUUUUUGGACAAAGUATT against Grid2,-3.07 (active)
12,GGAGUUGAUCAAGACAGAGTT against S100a5,-0.443
13,GCAUUCAAGCAACCACGAATT against Ptdss1,-0.153
14,GCACGAAGAACCACACAAGTT against 5830484A20Rik,-0.63
15,GCGUGCAGCCCUCAAUGAATT against Ppp2r5b,1.44 (active)
16,GGAAACAACGGAUCCAAAATT against Plcb3,2.47 (active)
17,GCAAGUAUUAAGUAUGACGTT against Vps13c,0.194
18,GGCCCUUCCCAAAGUAUUATT against Mup3,0.32
19,GGAGAAACUGAUGACAGUGTT against Plcb3,1.47 (active)
20,GCAAGAGUCUGCUACGACATT against Opn1sw,0.0796
21,GGCUAGAGACUUGGUUUUUTT against E430025L02Rik,1.23
22,GGCAUCUUCAAAUGACAUATT against Cic,2.45 (active)

row,Sequence,z-score
1,CCCUAAUAGAACUAAUGAATT against Kpnb1,-3.47
2,GCCUCAAAACUUCUUGUUCTT against Mxd3,0.892
3,CCGACGUGCAUGGAGAAAATT against 1700030J22Rik,-1.71
4,GGACAAGAACUACAUUGAGTT against Eefsec,2.12
5,CCUUCUGGUGCUUUUAGAGTT against Tlm,0.431
6,CGGCCUGUUAUAAACCUGCTT against 4933409K07Rik,-0.131
7,GGAGAUGCCCAAUGUUUUCTT against Ehd1,-0.27
8,GGGCUAUGUGCUCUUUUGUTT against Edg6,0.487
9,GCCAAUGAUGUAGCAAAUUTT against Slc20a1,2.1 (active)
10,GGCACUCAGUAACUGCAUGTT against Gababrbp,-0.611
11,GGAAACCAGACUUUCCCUATT against V1ra5,-0.806
12,CCGUCACUAUACCCAAGUUTT against Olfr802,-3.11
13,GCAACACAUUUGAACCACUTT against Usp15,2.9 (active)
14,GGAUAACCUUAACUUCUGATT against 2810449C13Rik,2.16
15,GGGAACAGCAUCUCUGUCATT against E130115E03Rik,-0.944
16,GGAUGAAGAGAAAAAUUGATT against Slc20a1,2.96 (active)
17,GGACGUGUGGCUGUUGACATT against Sdc1,-2.23
18,GGGAAAUGUGUGUUAUCUGTT against Rnf126,1.17
19,GGAUGAGCUCAAGAAGUCCTT against Snrpa,-1.3
20,GGACCCAUGAGGUUAACUUTT against D15Ertd781e,-1.18
21,GGAAGAUGUCCAAACCCGCTT against Tm4sf7,0.167
22,GUCUCUCUUUUAACAUGCUTT against Ceacam13,2.49

row,Sequence,z-score
1,CCUAAAACUCACCAUAGAGTT against Nfatc3,-0.0858
2,CCAGAGUAAGAGUAAAAGCTT against Mamdc2,1.32
3,GCCAGUGCACUCCUCUUUUTT against Mmrp19,0.352
4,GGAACUGAUAACCAGCCAGTT against 1700029B21Rik,-0.44
5,GGCAACUUUGUUAUAUACATT against Sh2bp1,-0.76
6,GAAAUCAUCCUGCCCAAAGTT against Vax1,0.607
7,GGAGAACUGUCAGAACGAGTT against Gpx2,-2.7
8,UCUCCUUCCUAACUUCAACTT against E030010A14,0.4
9,GGAACGAUCGAAACAAGAATT against Rarg,3.59 (active)
10,CGAAGGGACCGAAGAAUCCTT against 5730538E15Rik,-0.602
11,GCAUUCAGAAUGAGCUGACTT against Nfasc,-0.0641
12,GCCGAAUCCGAACAAAACCTT against Tat,1.35 (active)
13,GGUCCUUCCAUAGUGACGCTT against Igfbp7,0.24
14,CGACAUGUAAAACUAUUGUTT against BC034097,0.0442 (active)
15,CCCACAAGGUUAAGAUAUATT against Col14a1,0.22
16,GCAAUCAUUAAGCAGAUCATT against Prkce,-2.49
17,GGAACACCGAACAUAAAUATT against Gm610,-0.526
18,CCAUAAACGACGAAAUGAUTT against Usp11,2.97 (active)

# From PubChem BioAssay AID1347423 (Functional Genomics Laboratory (NCATS/FGL), 2020)
